This is an account of results in PubChem BioAssay (EPA / NIEHS).

Common to all, as to conditions: mRNA level, 48 h; actives raise or lower the signal
Read-out in one experiment: MYC, MYC (gene 4609)
In words: LTEA_HepaRG_MYC: Life Technologies and Expression Analysis (LTEA) Assay for MYC using HepaRG (AID 2283518). A digest of the protocol: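 HepaRG, ~100,000 cells/well, collagen I; 48 h plating; serum-free induction medium; 48 h dosing, duplicate, 100 uM top, half-log, 0.5% DMSO; total RNA → qRT-PCR MYC; gain/loss fit vs DMSO.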

Read-out in experiment [1]: Paternally Expressed 10 (PEG10), PEG10 (gene 23089)
Put plainly: LTEA_HepaRG_PEG10: Life Technologies and Expression Analysis (LTEA) Assay for Paternally Expressed 10 (PEG10) using HepaRG (AID 2283520). The procedure, abridged: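 HepaRG, 48 h post-plating → serum-free induction medium → 48 h chemical exposure (duplicate, 8-pt, max 100 uM, half-log, 0.5% DMSO) → lysis in RLT → TaqMan qRT-PCR for PEG10, ACTB/GAPDH/POLR2A normalisation.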

Read-out in experiment [2]: Protein phosphatase 2A (PPP2R4), PTPA (gene 5524)
In words: LTEA_HepaRG_PPP2R4: Life Technologies and Expression Analysis (LTEA) Assay for Protein phosphatase 2A (PPP2R4) using HepaRG (AID 2283522). The procedure, abridged:
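Readout is PPP2R4 transcript level by microfluidic qRT-PCR after 48 h chemical treatment of human HepaRG liver cells. Concentrations spanned 100 uM downward in half-log steps; gain or loss of signal was fitted relative to DMSO.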

Read-out in experiment [3]: Phosphatase and tensin (PTEN), PTEN (gene 5728)
Put plainly: LTEA_HepaRG_PTEN: Life Technologies and Expression Analysis (LTEA) Assay for Phosphatase and tensin (PTEN) using HepaRG (AID 2283523). The procedure, abridged: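 Read-out is PTEN transcript level by multiplexed TaqMan qRT-PCR after 48 h chemical treatment of human HepaRG cultures in serum-free induction medium. Concentrations spanned 100 uM downward in half-log steps, 0.5% DMSO throughout; activity fitted in both directions against vehicle.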

Read-out in experiment [4]: solute carrier (SLC22A1), SLC22A1 (gene 6580)
Put plainly: LTEA_HepaRG_SLC22A1: Life Technologies and Expression Analysis (LTEA) Assay for solute carrier (SLC22A1) using HepaRG (AID 2283524).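 On AC50: differentiated human HepaRG liver cells in serum-free induction medium.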 A digest of the protocol:
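HepaRG (human liver line), 48 h dosing in serum-free induction medium; 8 conc., half-log down from 100 uM, 0.5% DMSO vehicle, duplicates. Endpoint: SLC22A1 mRNA, qRT-PCR, housekeeping-normalized; gain/loss fit vs DMSO.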

Read-out in experiment [5]: Pyruvate Dehydrogenase Kinase 4 (PDK4), PDK4 (gene 5166)
In words: LTEA_HepaRG_PDK4: Life Technologies and Expression Analysis (LTEA) Assay for Pyruvate Dehydrogenase Kinase 4 (PDK4) using HepaRG (AID 2283525). The procedure, abridged:
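In this multiplexed human HepaRG expression assay, cells are treated 48 h with test chemicals across an eight-point range starting at 100 uM. PDK4 mRNA changes, normalized to ACTB/GAPDH/POLR2A, are fitted in both directions relative to vehicle.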

Read-out in experiment [6]: NAD(P)H dehydrogenase [quinone] 1 (NQO1), NQO1 (gene 1728)
In words: LTEA_HepaRG_NQO1: Life Technologies and Expression Analysis (LTEA) Assay for NAD(P)H dehydrogenase [quinone] 1 (NQO1) using HepaRG (AID 2283526). The procedure, abridged:
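HepaRG, 48 h post-plating → serum-free induction medium → test chemical 48 h (duplicate, 100 uM top, half-log x8, 0.5% DMSO) → RNA isolation → qRT-PCR, ACTB/GAPDH/POLR2A normalization; bidirectional curve fit vs DMSO baseline.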

Read-out in experiment [7]: Nuclear factor erythroid 2-related factor 2 (Homo sapiens) (UniProt Q16236)
In words: LTEA_HepaRG_NFE2L2: Life Technologies and Expression Analysis (LTEA) Assay for Nuclear factor erythroid 2-related factor 2 (NFE2L2) Transcription Factor using HepaRG (AID 2283527). A digest of the protocol: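 Transcript level of NFE2L2 is the read-out, measured by microfluidic TaqMan qRT-PCR and normalized to three housekeeping genes. Human HepaRG cultures received test chemical for 48 h at up to 100 uM in half-log steps. Gain or loss of signal is fitted relative to 0.5% DMSO.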

Read-out in experiment [8]: succinate dehydrogenase complex iron sulfur subunit B (SDHB), SDHB (gene 6390)
Put plainly: LTEA_HepaRG_SDHB: Life Technologies and Expression Analysis (LTEA) Assay for succinate dehydrogenase complex iron sulfur subunit B (SDHB) using HepaRG (AID 2283528). The procedure, abridged:
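SDHB transcript level read by TaqMan qRT-PCR, housekeeping-normalised (ACTB, GAPDH, POLR2A), after 48 h chemical treatment of plated HepaRG cells; eight concentrations top 100 uM, half-log steps, 0.5% DMSO, duplicates; fitted both directions against DMSO.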

Read-out in experiment [9]: Signal transducer and activator of transcription 3 (Homo sapiens) (UniProt P40763)
Put plainly: LTEA_HepaRG_STAT3: Life Technologies and Expression Analysis (LTEA) Assay for Signal transducer and activator of transcription (STAT3) using HepaRG (AID 2283529). The procedure, abridged: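 Read-out is STAT3 mRNA level by qRT-PCR, normalized to three housekeeping genes, in human HepaRG liver cells treated for 48 h. Concentrations ran from 100 uM downward in half-log steps; curves were fitted for gain or loss relative to 0.5% DMSO.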

Read-out in experiment [10]: solute carrier (SLCO1B1), SLCO1B1 (gene 10599)
Put plainly: LTEA_HepaRG_SLCO1B1: Life Technologies and Expression Analysis (LTEA) Assay for solute carrier (SLCO1B1) using HepaRG (AID 2283530). The procedure, abridged: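 HepaRG, serum-free induction medium, 48 h dosing, 8-pt half-log from 100 uM, 0.5% DMSO vehicle, duplicates. Readout: SLCO1B1 mRNA, qRT-PCR, ACTB/GAPDH/POLR2A normalization; up or down fit vs DMSO.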

Read-out in experiment [11]: sulfotransferase 2A1 (SULT2A1), SULT2A1 (gene 6822)
Put plainly: LTEA_HepaRG_SULT2A1: Life Technologies and Expression Analysis (LTEA) Assay for sulfotransferase 2A1 (SULT2A1) using HepaRG (AID 2283531). The procedure, abridged:
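Transcript levels of SULT2A1, quantified by qRT-PCR and normalized to three housekeeping genes, serve as the readout. Human HepaRG cultures receive test chemicals for 48 h at up to 100 uM in half-log steps, with 0.5% DMSO vehicle.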

Read-out in experiment [12]: Transforming Growth Factor (TGFA), TGFA (gene 7039)
Put plainly: LTEA_HepaRG_TGFA: Life Technologies and Expression Analysis (LTEA) Assay for Transforming Growth Factor (TGFA) using HepaRG (AID 2283532). A digest of the protocol: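 HepaRG (human liver line), 48 h exposure, 8 conc. half-log down from 100 uM, 0.5% DMSO vehicle, duplicates; serum-free induction medium. TGFA mRNA by TaqMan qRT-PCR, ACTB/GAPDH/POLR2A normalization; gain/loss fit vs DMSO.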

Read-out in experiment [13]: Transforming Growth Factor (TGFB1), TGFB1 (gene 7040)
In words: LTEA_HepaRG_TGFB1: Life Technologies and Expression Analysis (LTEA) Assay for Transforming Growth Factor (TGFB1) Transporter using HepaRG (AID 2283533). The procedure, abridged:
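HepaRG, 48 h post-plating, switched to serum-free induction medium; chemicals 100 uM top, half-log, 8 pts, 0.5% DMSO, dup; 48 h exposure; RNA → Fluidigm TaqMan qRT-PCR; norm ACTB/GAPDH/POLR2A; bidirectional fit vs DMSO.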

Read-out in experiment [14]: Tumor necrosis factor receptor 1 (TNFRSF1A), TNFRSF1A (gene 7132)
In words: LTEA_HepaRG_TNFRSF1A: Life Technologies and Expression Analysis (LTEA) Assay for Tumor necrosis factor receptor 1 (TNFRSF1A) using HepaRG (AID 2283535). A digest of the protocol: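 Read-out is TNFRSF1A transcript level by TaqMan qRT-PCR, normalized to three housekeeping genes, scored as gain or loss of signal versus 0.5% DMSO. Human HepaRG cells received test chemicals for 48 h at up to 100 uM (half-log series).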

Read-out in experiment [15]: Thyroid Hormone Responsive (THRSP), THRSP (gene 7069)
Put plainly: LTEA_HepaRG_THRSP: Life Technologies and Expression Analysis (LTEA) Assay for Thyroid Hormone Responsive (THRSP) using HepaRG (AID 2283536). A digest of the protocol:
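mRNA induction or loss relative to 0.5% DMSO vehicle was fitted bidirectionally across an eight-point curve whose highest exposure was 100 uM. Human HepaRG liver cells received chemicals in duplicate over 48 h before RNA extraction.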

Read-out in experiment [16]: Cellular tumor antigen p53 (Homo sapiens) (UniProt P04637)
Put plainly: LTEA_HepaRG_TP53: Life Technologies and Expression Analysis (LTEA) Assay for Tumor Protein P53 (TP53) using HepaRG (AID 2283537). The procedure, abridged: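 TP53 transcript measured by qRT-PCR, normalized to three housekeeping genes, after 48 h treatment of human HepaRG cultures with chemicals from 100 uM downward in half-log steps (0.5% DMSO vehicle, serum-free induction medium). Up- or down-regulation fitted against DMSO.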

Read-out in experiment [17]: Nuclear factor NF-kappa-B p105 subunit (Homo sapiens) (UniProt P19838)
Put plainly: LTEA_HepaRG_NFKB1: Life Technologies and Expression Analysis (LTEA) Assay for Nuclear Factor Kappa B Subunit 1 (NFKB1) using HepaRG (AID 2283521).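 Further: differentiated human HepaRG liver cells in serum-free induction medium.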 The procedure, abridged:
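NFKB1 transcript was measured by TaqMan qRT-PCR on Fluidigm arrays, normalised to three housekeeping genes and fitted in both directions against 0.5% DMSO. HepaRG cells were dosed in duplicate for 48 h in serum-free induction medium, eight half-log steps from 100 uM.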

SMILES strings stand for the structures. Activity calls are given as the source filed them. How the source made its calls: active means hit-call score of the fitted dose curve at least 0.9, where 1 is the maximum; inactive means score below 0.9.

Chain of Signal transducer and activator of transcription 3 (Homo sapiens) (P40763 whole entry, looked up): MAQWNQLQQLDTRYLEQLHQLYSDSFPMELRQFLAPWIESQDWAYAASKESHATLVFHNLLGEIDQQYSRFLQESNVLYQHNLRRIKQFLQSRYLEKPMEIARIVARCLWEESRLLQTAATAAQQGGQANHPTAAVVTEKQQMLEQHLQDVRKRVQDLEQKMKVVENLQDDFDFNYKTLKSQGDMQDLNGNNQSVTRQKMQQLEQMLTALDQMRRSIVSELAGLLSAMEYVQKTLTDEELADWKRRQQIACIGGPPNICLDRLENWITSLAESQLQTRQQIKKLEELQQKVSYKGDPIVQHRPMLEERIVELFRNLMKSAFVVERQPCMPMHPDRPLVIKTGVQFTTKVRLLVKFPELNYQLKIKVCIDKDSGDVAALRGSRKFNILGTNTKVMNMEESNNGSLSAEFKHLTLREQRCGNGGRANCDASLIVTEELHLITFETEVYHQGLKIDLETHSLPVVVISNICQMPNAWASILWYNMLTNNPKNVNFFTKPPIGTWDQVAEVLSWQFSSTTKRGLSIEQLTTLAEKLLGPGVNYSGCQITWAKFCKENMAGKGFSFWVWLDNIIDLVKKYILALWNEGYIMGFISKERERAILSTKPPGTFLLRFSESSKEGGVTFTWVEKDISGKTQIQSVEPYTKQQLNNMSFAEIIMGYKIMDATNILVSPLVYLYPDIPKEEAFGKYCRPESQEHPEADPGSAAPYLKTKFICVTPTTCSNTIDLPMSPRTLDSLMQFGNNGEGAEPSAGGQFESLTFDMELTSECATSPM
Chain of Nuclear factor NF-kappa-B p105 subunit (Homo sapiens) (P19838 whole entry, looked up): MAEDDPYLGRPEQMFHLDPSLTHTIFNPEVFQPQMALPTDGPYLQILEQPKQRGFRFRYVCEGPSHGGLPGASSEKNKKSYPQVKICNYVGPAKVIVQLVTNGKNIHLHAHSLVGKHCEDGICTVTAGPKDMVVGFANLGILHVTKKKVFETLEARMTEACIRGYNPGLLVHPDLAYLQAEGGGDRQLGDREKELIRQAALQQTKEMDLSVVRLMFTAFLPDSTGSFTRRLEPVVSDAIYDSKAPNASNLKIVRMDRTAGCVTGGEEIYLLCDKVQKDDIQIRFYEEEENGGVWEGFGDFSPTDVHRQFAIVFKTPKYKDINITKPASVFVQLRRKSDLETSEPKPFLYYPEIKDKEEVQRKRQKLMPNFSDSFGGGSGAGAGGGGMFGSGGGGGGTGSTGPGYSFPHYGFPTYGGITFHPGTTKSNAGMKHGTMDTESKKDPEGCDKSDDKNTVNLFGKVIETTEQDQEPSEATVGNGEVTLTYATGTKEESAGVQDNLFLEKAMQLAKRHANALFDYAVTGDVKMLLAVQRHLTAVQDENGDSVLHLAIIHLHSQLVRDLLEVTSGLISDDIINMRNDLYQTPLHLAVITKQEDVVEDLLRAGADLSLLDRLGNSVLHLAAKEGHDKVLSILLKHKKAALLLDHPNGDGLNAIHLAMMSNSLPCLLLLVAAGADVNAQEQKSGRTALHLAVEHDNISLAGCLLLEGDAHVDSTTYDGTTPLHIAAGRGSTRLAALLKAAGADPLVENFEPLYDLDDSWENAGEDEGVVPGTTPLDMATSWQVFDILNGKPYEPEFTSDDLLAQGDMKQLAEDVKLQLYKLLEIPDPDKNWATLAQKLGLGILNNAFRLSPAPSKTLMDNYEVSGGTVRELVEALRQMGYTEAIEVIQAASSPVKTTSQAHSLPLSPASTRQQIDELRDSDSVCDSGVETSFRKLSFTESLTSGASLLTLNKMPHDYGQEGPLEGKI
Chain of Nuclear factor erythroid 2-related factor 2 (Homo sapiens) (Q16236 whole entry, looked up): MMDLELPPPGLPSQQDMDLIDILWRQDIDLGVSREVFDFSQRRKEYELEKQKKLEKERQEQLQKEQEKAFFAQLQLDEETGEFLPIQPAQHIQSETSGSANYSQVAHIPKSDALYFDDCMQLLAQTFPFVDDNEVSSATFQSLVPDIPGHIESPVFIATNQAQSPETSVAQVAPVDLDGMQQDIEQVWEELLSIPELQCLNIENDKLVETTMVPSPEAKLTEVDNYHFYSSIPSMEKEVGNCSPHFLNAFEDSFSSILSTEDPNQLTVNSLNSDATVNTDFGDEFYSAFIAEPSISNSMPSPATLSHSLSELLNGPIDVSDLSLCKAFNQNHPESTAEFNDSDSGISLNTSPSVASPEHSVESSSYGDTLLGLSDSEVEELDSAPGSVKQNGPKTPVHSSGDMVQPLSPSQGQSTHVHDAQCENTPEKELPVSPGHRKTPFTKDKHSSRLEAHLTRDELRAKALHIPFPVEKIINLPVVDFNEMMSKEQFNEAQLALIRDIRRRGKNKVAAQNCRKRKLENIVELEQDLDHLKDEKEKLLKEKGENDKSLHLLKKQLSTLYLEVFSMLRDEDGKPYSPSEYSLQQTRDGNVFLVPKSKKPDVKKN
Chain of Cellular tumor antigen p53 (Homo sapiens) (P04637 whole entry, looked up): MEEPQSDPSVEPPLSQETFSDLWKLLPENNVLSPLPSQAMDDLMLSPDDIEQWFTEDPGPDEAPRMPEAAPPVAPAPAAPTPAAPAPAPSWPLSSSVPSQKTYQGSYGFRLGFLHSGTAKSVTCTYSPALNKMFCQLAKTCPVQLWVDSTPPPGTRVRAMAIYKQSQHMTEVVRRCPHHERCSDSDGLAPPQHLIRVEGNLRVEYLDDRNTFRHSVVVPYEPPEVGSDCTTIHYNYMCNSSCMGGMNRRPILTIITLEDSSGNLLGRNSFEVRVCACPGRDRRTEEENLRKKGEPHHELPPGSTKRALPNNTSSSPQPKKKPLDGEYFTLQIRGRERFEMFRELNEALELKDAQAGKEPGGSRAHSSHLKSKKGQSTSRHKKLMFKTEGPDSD

In the case of `CCCCCCCCCC[N+](C)(C)[O-]`, the outcome with MYC, MYC (gene 4609) was “inactive”; in experiment [1], “inactive”; in [2], “inactive”; in experiment [3], “inactive”; in experiment [4] it was “inactive”; in [5] it was “inactive”. The molecule was classed as inactive in experiment [6], in experiment [7], in experiment [8], in [9], in experiment [10] and in [11]. For the same molecule, the molecule was called inactive in experiment [12], in [13], in experiment [14], in [15] and in [16].

As for `O=C1OC(c2ccc(O)cc2)(c2ccc(O)cc2)c2ccccc21`, the outcome with MYC, MYC (gene 4609) was “inactive”; in experiment [17], “inactive”; in experiment [2] it was “inactive”; in [3], “inactive”; in [6] it was “inactive”; in experiment [7] it was “inactive”. Further, the result in experiment [8], in experiment [9], in experiment [11], in [12], in experiment [13] and in experiment [14] was inactive. In addition, in experiment [16], the molecule was called inactive. Besides, the concentration at half-maximal activity (AC50) in experiment [1] is 76.1 µM (active); in experiment [4], 78 µM (active); in [5], 50 µM (active); in experiment [10] it was 73.2 µM (active); in [15], 80.3 µM (active).

For `CCCCCCC(C=O)=Cc1ccccc1`, the outcome is “inactive” in the experiment with MYC, MYC (gene 4609); “inactive” in [1]; “inactive” in experiment [17]; “inactive” in [2]; “inactive” in [3]; “inactive” in [4]. The molecule was called inactive in [5], in experiment [6], in experiment [7], in experiment [8], in experiment [9] and in [10]. Also, the molecule was classed as inactive in [11], in [12], in [13], in [14] and in [15].

Regarding `C#CC(O)C(CC)CCCC` (centres undefined), the outcome with MYC, MYC (gene 4609) was “inactive”; in [1], “inactive”; in experiment [17], “inactive”; in experiment [2], “inactive”; in [3], “inactive”; in experiment [4], “inactive”. Besides, the molecule was called inactive in experiment [5], in [6], in experiment [7], in experiment [8], in experiment [9] and in experiment [10]. The molecule was classed as inactive in experiment [11], in experiment [12], in [13], in experiment [14] and in experiment [15].
